Rows were chosen to be rich in hits. Some 2.4% of all compounds tested hit in one or more screens of this group.
Pol kappa inh: blocks human DNA polymerase kappa activity. Potency, µM (titrated, usually from 107 µM), usual class: inhibitors. hit rate 0.53% among 400,000. purified Pol kappa, fluorescent DNA synthesis assay, 10 min
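Activity was followed as the change in fluorescence between reads at 0 and 10 min after starting the reaction with 50 nM substrate. Beforehand, 10 nM polymerase had been preincubated with compound for 15 min at room temperature.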
WRN helicase inh: WRN helicase (human) inhibition; Q14191; WRN helicase unwinding, fluorescent forked duplex, kinetic; Potency, µM (series often up to 114 µM), hits mostly inhibitors; hit rate 0.46% among 360,000; note: nearly all actives have a fitted effect of over 55% in size
Target sequence (Q14191 whole entry, looked up): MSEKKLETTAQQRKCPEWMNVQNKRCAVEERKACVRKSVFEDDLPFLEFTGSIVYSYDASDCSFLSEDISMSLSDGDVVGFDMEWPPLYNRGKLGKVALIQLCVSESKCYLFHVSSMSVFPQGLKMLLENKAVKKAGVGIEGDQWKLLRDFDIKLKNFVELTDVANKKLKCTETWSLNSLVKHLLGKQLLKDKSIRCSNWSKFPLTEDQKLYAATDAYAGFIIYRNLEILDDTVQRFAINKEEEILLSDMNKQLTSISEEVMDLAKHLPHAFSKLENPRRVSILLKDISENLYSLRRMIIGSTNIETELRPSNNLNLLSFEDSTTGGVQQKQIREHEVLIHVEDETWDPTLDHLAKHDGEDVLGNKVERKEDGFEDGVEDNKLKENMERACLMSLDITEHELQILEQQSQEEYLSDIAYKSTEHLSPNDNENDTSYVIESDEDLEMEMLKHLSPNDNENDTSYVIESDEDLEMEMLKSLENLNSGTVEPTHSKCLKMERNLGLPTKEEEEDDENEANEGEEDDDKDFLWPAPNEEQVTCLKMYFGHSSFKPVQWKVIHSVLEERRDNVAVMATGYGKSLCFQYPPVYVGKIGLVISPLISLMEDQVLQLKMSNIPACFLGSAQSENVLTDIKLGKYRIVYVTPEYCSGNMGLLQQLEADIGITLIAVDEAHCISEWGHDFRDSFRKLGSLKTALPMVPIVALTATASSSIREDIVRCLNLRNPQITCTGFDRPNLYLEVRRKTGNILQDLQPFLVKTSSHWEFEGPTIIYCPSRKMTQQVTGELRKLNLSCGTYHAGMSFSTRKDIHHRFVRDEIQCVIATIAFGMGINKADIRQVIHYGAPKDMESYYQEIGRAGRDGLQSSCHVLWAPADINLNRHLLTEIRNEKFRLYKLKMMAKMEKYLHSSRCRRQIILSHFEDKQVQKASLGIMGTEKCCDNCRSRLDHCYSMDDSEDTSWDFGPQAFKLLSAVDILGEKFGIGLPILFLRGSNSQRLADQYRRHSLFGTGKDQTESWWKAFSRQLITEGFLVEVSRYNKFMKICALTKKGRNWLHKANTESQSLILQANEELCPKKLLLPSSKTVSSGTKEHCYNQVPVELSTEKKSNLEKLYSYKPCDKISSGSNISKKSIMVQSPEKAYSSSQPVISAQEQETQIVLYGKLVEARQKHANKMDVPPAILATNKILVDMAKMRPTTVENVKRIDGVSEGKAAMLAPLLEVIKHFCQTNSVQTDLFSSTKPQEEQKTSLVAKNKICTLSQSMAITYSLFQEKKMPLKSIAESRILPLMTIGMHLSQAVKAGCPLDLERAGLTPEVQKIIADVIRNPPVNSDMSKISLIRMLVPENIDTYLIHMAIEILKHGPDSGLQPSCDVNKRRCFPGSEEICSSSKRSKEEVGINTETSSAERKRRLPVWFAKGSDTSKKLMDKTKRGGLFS
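Primary qHTS, 1536-well format. 20 nM WRN + compound, 15 min RT; start with 100 nM forked fluorophore/quencher duplex, 2 mM ATP (final); kinetic read ex 525/em 598 nm.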
Pol beta inh-1: DNA polymerase beta (human) inhibition; P06746; Pol beta primer extension/strand displacement, fluorescence kinetic; Potency, µM (doses to about 114 µM), usual class: inhibitors; hit rate 1.3% among 340,000
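Human Pol beta at 10 nM; strand-displacement substrate 50 nM final. Compound exposure 15 min at room temperature before start, reaction 10 min at room temperature.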
FEN1 inh: blocks human flap endonuclease 1 | Potency, µM (highest dose often 114 µM), actives largely listed as inhibitors | hit rate 0.35% among 390,000 | Recombinant FEN1 flap cleavage, fluorescence, 15 min | AID 588795 | P39748; note: nearly all actives have a fitted effect of over 65% in size
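Read-out was taken twice, immediately and after 15 min, following addition of 50 nM substrate to 10 nM FEN1 that had sat with test compound for 15 min at room temperature. Curves came from a four-parameter Hill model.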
Pol iota inh: blocks human DNA polymerase iota activity | Q9UNA4 | Pol iota fluorescent replication assay, 10 min | Potency, µM (top dose mostly 115 µM), hits mostly inhibitors | hit rate 1% among 390,000 | AID 588590
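Fluorescent replication assay read twice, at 0 min and 10 min after adding 50 nM (final) substrate. Enzyme (10 nM) and compounds were first incubated 15 min at room temperature; enzyme-free buffer wells were negative controls.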
Pol eta inh: blocks human DNA polymerase eta activity | Q9Y253 | recombinant Pol eta, fluorescent DNA replication assay | Potency, µM (doses to about 114 µM), most hits filed as inhibitors | hit rate 1.2% among 390,000
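Pol eta at 10 nM preincubated with compounds 15 min at room temperature; reaction started with fluorescent substrate (50 nM final) and read kinetically at 0 and 10 min.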
Pol beta inh-2: Validate hits inhibiting human DNA polymerase beta | shares compounds with Pol beta inh-1 | Pol beta primer extension/strand displacement, fluorescence kinetic | Potency, µM, actives largely listed as inhibitors | hit rate 87% among 250; calls by dose curve
Klenow counter: Klenow polymerase inhibition, pol beta selectivity check | AID 540300 | Klenow exo- polymerase counter-screen, fluorescent DNA substrate | shares compounds with Pol beta inh-1 | activity change, negative = inhibition, % at 57.1 µM | 250 tested, under 10 active
HIV RT counter: inhibits HIV-1 reverse transcriptase in counter-screen | activity % (negative = inhibition, positive = activation), % at 57.1 µM | HIV-1 RT polymerase activity, counter-screen | shares compounds with Pol beta inh-1 | 250 tested, under 10 active | AID 540301
POLB valid: validation of human DNA polymerase beta inhibitors; hit rate 91% among 110; radiolabeled primer extension gel assay, phosphorimager; shares compounds with Pol beta inh-1; inhibition, % at 10 µM;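 active = inhibition at 10 µM of 30% or more; inconclusive = no clear call, values can overlap the other calls; inactive = inhibition at 10 µM under 30%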
Numbers stand for hits; – = inactive; ? = inconclusive; · = no result shown; ! = a repeat was not active; [ ] = dose if it differs, or a comment. Unless noted, calls come from the whole dose curve; as a rule, active = well fitted curve in the direction sought with a large enough effect; inconclusive = small, poorly fitted or top-dose-only effect, or another doubt; inactive = no such curve, though single readings can be large; an effect the other way counts as inactive or inconclusive.

SMILES	Pol kappa inh	WRN helicase inh	Pol beta inh-1	FEN1 inh	Pol iota inh	Pol eta inh	others
C#CCn1c(=NC(=O)c2cccs2)sc2cccc(OC)c21	–	–	20µM	–	?	?	Pol beta inh-2=31.6;Klenow counter=–;HIV RT counter=–;POLB valid=77.3
CC(C)N(C(=O)c1cc2c(Cl)nc3ccccc3c2s1)C1CCCCC1	–	·	–	–	–	–
Nc1c(C(=O)NC2CC2)sc2nc3c(c(-c4ccco4)c12)CC/C3=C/c1ccco1	0.708µM	50.1µM	0.631µM	5.62µM	?	0.708µM	Pol beta inh-2=28.2;Klenow counter=–;HIV RT counter=?;POLB valid=100.0
COc1ccc(C(=O)C=Cc2ccc3c(c2)OCO3)cc1OC	·	–	·	·	·	–
N/C(=N\O)c1cn(Cc2ccccc2Cl)c2ccccc12	–	–	–	–	–	–
COc1cccc2sc(Nc3nnc(-c4ccc(F)cc4)o3)nc12	–	–	12.6µM	–	–	50.1µM	Pol beta inh-2=35.5;Klenow counter=–;HIV RT counter=–;POLB valid=85.0
COC(=O)c1ccc(N/N=C/c2cc([N+](=O)[O-])cc(OC)c2O)cc1	–	–	?	–	–	–
CCN(CC)S(=O)(=O)c1ccc(N2CCOCC2)c(NC(=O)c2c3c(nc4ccccc24)CCC3)c1	?	–	8.9µM	–	32µM	35µM	Pol beta inh-2=25;Klenow counter=–;HIV RT counter=–;POLB valid=88
C=C1CCN(C(CC(C)C)C(=O)NCCCc2ccccc2)S(=O)(=O)c2ccccc21 (stereo not drawn)	–	·	·	–	–	·
O=C(OCc1ccccc1)N1CCN(/[N+]([O-])=N/Oc2ccc([N+](=O)[O-])cc2[N+](=O)[O-])CC1	–	·	·	–	–	·
O=C1c2ccccc2-c2n[nH]c3cccc1c23	?	–[11.6 µM]	32µM	?	?	?
Cc1nnc(N/N=C/c2ccccc2F)n1N	–	–	–	–	?	–
COCCNC(=O)/C(C#N)=C/c1cccc(/C=C(\C#N)C(=O)NCCOC)c1	–	–	–	–	–	–
O=C(CNC(=O)c1cccc(F)c1)N/N=C/c1cc(Br)ccc1OC(=O)/C=C/c1ccco1	–	–	35µM	–	?	–
COc1cccc(NC(=O)CSc2cc(C)[nH]c(=O)n2)c1	–	·	–	–	–	–
Cc1ccc(C(=O)C2C(=O)c3ccccc3C2=O)cc1	–	–	–	–	–	–
COc1ccc(C(=O)c2ccc(O)cc2)c(O)c1O	2.2µM	·	·	·	·	·
CCCN1CNc2c(c(=O)[nH]c(=S)n2Cc2ccc(OC)c(OC)c2)C1	–	·	·	–	?	·
Cc1nn2c(=O)cc(COC(=O)c3ccccc3NC(=O)c3ccccc3C)nc2s1	–	·	–	–	–	–
COc1ccccc1N1CCN(C(=O)c2cc3c(s2)CCC3)CC1	–	–	7.9µM	–	–	?	Pol beta inh-2=?;Klenow counter=–;HIV RT counter=–;POLB valid=74
O=C(CSc1nc2c(cnn2-c2ccccc2)c(=O)[nH]1)c1ccc(Cl)cc1	–	–	5µM	?	?	?	Pol beta inh-2=7.1;Klenow counter=–;HIV RT counter=–
NS(=O)(=O)c1ccc(NC(=O)c2ccc(-c3ccccc3)cc2)cc1	?	–	14µM	–	?	?	Pol beta inh-2=16;Klenow counter=–;HIV RT counter=–
CCOC(=O)c1c(C)[nH]c(C)c1S(=O)(=O)N1CCCC(C(=O)N2CCN(c3cc(C)ccc3C)CC2)C1 (stereo not drawn)	–	·	–	–	–	–
Cc1ccc(C(=O)Oc2ccc(C(=O)COC(=O)C3CC(=O)N(Cc4ccco4)C3)cc2)cc1 (stereo not drawn)	45µM	?	16µM	–	4.5µM	13µM	Pol beta inh-2=14;Klenow counter=–;HIV RT counter=–
O=C(CSc1nnc(-c2cnccn2)n1Cc1ccco1)c1ccccc1	–	–	–	–	–	–
SMILES	Pol kappa inh	WRN helicase inh	Pol beta inh-1	FEN1 inh	Pol iota inh	Pol eta inh	others
COc1ccc2c(c1O)C(=O)c1ccccc1C2=O	·	·	–	·	·	·
CNc1ccc(Br)cc(C(=O)/C=C/c2cc(OC)ccc2OC)c1=O	?	–[11.6 µM]	12.6µM	?	?	14.1µM	Pol beta inh-2=28.2;Klenow counter=–;HIV RT counter=–;POLB valid=43.4
CN1C(=O)CC2(C=CC(=O)C=C2OC(=O)c2ccccc2)c2ccccc21 (stereo not drawn)	–	·	·	–	–	·
CCOC(=O)Cc1ccc(NS(=O)(=O)c2ccc(SC)cc2)cc1	–	–	–	–	–	–
O=[N+]([O-])c1cc(C(F)(F)F)cc([N+](=O)[O-])c1Sc1n[nH]c(C(F)(F)F)n1	–	?	–	–	25µM	–
CC(=O)C1=C(O)C(=O)N(Cc2ccco2)C1c1ccccc1 (stereo not drawn)	–	–	–	?	–	–
COc1ccccc1C1C=C(c2ccc(Cl)cc2)Nc2nc(-c3ccc(Cl)cc3)nn21 (stereo not drawn)	–	·	–	–	–	–
COc1ccccc1CNC(=O)Cn1c(-c2cccs2)cc2cc(F)ccc21	–	·	–	–	–	–
CCc1ccc2c(c1)c(=O)c(C(=O)c1ccccc1)cn2CC(=O)Nc1ccc(C)c(Cl)c1	–	·	2.82µM	–	–	?
N#Cc1ccc(CC(=O)c2ccccc2)[nH]c1=O	–	56µM	·	–	–	–
CC(C)=CCC/C(C)=C/CC/C(C)=C/CCC1(C)CCc2cc(O)ccc2O1 (stereo not drawn)	–	·	·	–	–	·
Cn1cnc([N+](=O)[O-])c1S(=O)(=O)Oc1ccc(Cl)cc1	–	35.5µM	·	–	?	–
CC(=O)N/C(=C/c1ccccc1)c1sc2ccccc2[n+]1CCCCI	–	·	·	?	?	·
O=c1c2cc(F)ccc2sn1-c1ccc(F)cc1	–	–	·	79µM	–	–
O=C1C=CC(=O)N1c1ccc2c(c1)C(NC(=O)C(F)(F)F)c1ccccc1-2 (stereo not drawn)	–	56µM	·	–	–	–
Cc1ccc(CNC(=O)c2c(-c3ccccc3F)noc2C)o1	–	·	–	–	–	–
Cc1ccc2oc(-c3cccc(NC(=O)COc4ccc(Cl)cc4)c3C)nc2c1	–	·	·	–	–	·
Cc1cnc2c(C)cccc2c1C	–	·	·	–	–	·
Cc1sc2ncn(CC(=O)NCc3ccco3)c(=O)c2c1-c1ccc(F)cc1	–	–	?	–	–	79µM
COc1ccc2cc3cc(C(=O)Nc4ccc5c(c4)OCCO5)oc3nc2c1	–	–	12.6µM	–	?	11.2µM	Pol beta inh-2=?;Klenow counter=–;HIV RT counter=–
C#CCOCCOCCOCCNc1nc(N2CCN(C(=O)CCCCCCCCCCNC(=O)[C@@H](CCC(=O)O)n3cc(CCCCCN)nn3)CC2)nc(N2CCN(C(=O)CCCCCCCCCCNC(=O)[C@H](CCCCN)n3cc(C[C@@H](C)CC)nn3)CC2)n1	–	–	·	?	–	89µM
Cc1ccc(N2CC(C(=O)Nc3nnc(SCc4ccccn4)s3)CC2=O)cc1 (stereo not drawn)	–	–	–	–	–	–
